JMJD2A Tudor – blocks the human JMJD2A Tudor domain; AlphaScreen JMJD2A-Tudor / H3K4me3 peptide binding; O75164; Potency, µM (series often up to 114 µM), usual class: inhibitors; actives 4.4% (n = 390,000); AID 504339; further: nearly all actives have a fitted effect of over 50% in size
HP1b chromo inh – blocks HP1-beta chromodomain binding to methylated histone tails; AID 540317; P83916; AlphaScreen HP1-beta / biotin-H3K9me3 peptide binding; Potency, µM (series often up to 114 µM), actives largely listed as inhibitors; actives 0.56% (n = 390,000); further: nearly all actives have a fitted effect of over 70% in size
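AlphaScreen: HP1-beta (50 nM) preformed 30 min with biotin-H3(1-18)K9me3 peptide (50 nM) in PBS pH 7.4, 0.01% Tween-20. Compound added for 30 min at RT, then streptavidin donor/nickel chelate acceptor beads (10 ug/mL) for 30 min.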
G9a inh – inhibitors of human histone lysine methyltransferase G9a; G9a H3K9 monomethylation, AlphaScreen, 2 h; Potency, µM (highest dose often 102 µM), most hits filed as inhibitors; Q96KQ7; AID 504332; actives 8.8% (n = 350,000); further: nearly all actives have a fitted effect of over 75% in size
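G9a (20 nM) was preincubated 15 min with compound, then reacted 2 h at room temperature with 500 nM biotin-H3K9 peptide and 20 µM SAM. Monomethyl-H3K9 detected by AlphaScreen using anti-H3K9me1 antibody.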
GLS inhibitor – inhibitors of human glutaminase (GLS); O94925; GLS enzymatic activity, qHTS titration; Potency, µM (titrated, usually from 45.5 µM), hits mostly inhibitors; actives 0.21% (n = 410,000); AID 624170
Target sequence (O94925 whole entry, looked up): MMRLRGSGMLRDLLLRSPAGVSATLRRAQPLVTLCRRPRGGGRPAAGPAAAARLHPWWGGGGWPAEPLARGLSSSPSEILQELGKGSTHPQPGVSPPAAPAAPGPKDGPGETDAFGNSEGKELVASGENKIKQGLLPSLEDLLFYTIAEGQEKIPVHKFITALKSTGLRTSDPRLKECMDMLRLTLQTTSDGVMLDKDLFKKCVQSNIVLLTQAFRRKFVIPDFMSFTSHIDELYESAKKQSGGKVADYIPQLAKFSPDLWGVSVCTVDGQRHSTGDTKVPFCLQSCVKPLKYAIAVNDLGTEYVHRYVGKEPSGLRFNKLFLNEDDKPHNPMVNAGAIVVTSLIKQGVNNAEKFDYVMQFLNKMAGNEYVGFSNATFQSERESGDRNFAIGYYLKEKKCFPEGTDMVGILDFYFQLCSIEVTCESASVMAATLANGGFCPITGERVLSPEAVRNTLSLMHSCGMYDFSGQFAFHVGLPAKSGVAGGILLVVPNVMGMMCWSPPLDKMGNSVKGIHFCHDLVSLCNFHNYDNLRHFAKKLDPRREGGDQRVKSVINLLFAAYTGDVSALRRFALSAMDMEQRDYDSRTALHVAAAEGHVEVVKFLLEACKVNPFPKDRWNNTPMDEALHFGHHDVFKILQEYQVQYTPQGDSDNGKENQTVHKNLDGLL
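Enzyme dispensed in phosphate buffer (45 mM, pH 8.2, 0.02% Tween-20), compounds pinned in, then 1 mM L-glutamine solution and the glutamate oxidase–HRP–Amplex Red mix added; fluorescence read immediately and again after 30 min at room temperature.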
BAZ2B inh – inhibitors of human BAZ2B bromodomain; Q9UIF8; AlphaScreen BAZ2B-H3K14Ac peptide displacement; Potency, µM (top dose mostly 114 µM), hits mostly inhibitors; actives 4.4% (n = 360,000); further: nearly all actives have a fitted effect of over 60% in size
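Multi-concentration screen (max 110 uM) measuring displacement of acetylated histone H3 peptide from BAZ2B by AlphaScreen, using 50 nM protein, 50 nM peptide and 10 ug/mL streptavidin donor plus Ni-chelate acceptor beads.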
Numbers stand for hits; – = inactive; ? = inconclusive; · = no result given; [ ] = another dose, or the depositor's remark. Compounds with a hit are over-represented: about 10% of the library has one in this group of screens. The call rests on the fitted dose curve; in most records, active means well fitted curve in the direction sought with a large enough effect; inconclusive means small, poorly fitted or top-dose-only effect, or another doubt; inactive means no such curve, though single readings can be large; an effect the other way counts as inactive or inconclusive.

SMILES	JMJD2A Tudor	HP1b chromo inh	G9a inh	GLS inhibitor	BAZ2B inh
COc1cc(C2C(C#N)=C(N)Oc3cc(C)oc(=O)c32)cc2c1OCO2 (stereo unspecified)	–	–	?	–	56µM
CCCNC(=O)CN1C(=O)COc2ccc(S(=O)(=O)N3CC(C)CC(C)C3)cc21 (stereo unspecified)	–	–	32µM	–	–
Cc1sc(-n2c(C)cc(/C=C3\SC(=S)NC3=O)c2C)c(C#N)c1C	39.8µM	?	?	–	–
COc1cccc2ccc(CC(O)(c3ccccc3)c3ccccc3)nc12	·	·	·	–	·
Cc1cccc2c1-c1sc(C(=O)Nc3ccccc3N3CCN(C)CC3)cc1CO2	?	–	·	–	44.7µM
O=C(CSc1ccc(-c2cccs2)nn1)Nc1cccc(F)c1	–	–	18µM	–	–
c1ccc(C2c3c(ccc4ccccc34)Oc3ncn4nc(-c5ccco5)nc4c32)cc1 (stereo unspecified)	–	–	?	–	–
COn1c(=O)c(-c2cccc(Br)c2)[n+]([O-])c2ccccc21	–	–	–	–	–
O=C(NNS(=O)(=O)c1ccc([N+](=O)[O-])cc1)c1ccncc1	–	–	40µM	–	–
Cc1ccc(NC(=O)CSc2nc(=O)n(CCCN(C)C)c3c2CCC3)cc1F	–	–	–	–	–
O=C(NS(=O)(=O)Nc1ccccc1)C1=C(N2CCCC2)COC1=O	100µM	–	·	–	·
O=c1c(-c2ccc(Cl)cc2)[n+]([O-])c2ccccc2n1O	25.1µM	–	11.2µM	–	?
S=C1NCCNC(=S)NCCOCCOCCN1	40µM	–	–	–	–
N#CC(C#N)=NNc1ccc(S(=O)(=O)N2CCCCC2)cc1	39.8µM	–	10µM	–	?
COc1ccc(N2CCN(c3nc(Cl)nc(N4CCOCC4)n3)CC2)cc1	?	–	7.9µM	–	–
COc1cc(C(C(=O)NC2CCCCC2)N(C(=O)Cc2c[nH]c3ccccc23)c2ccccc2C)cc(OC)c1OC (stereo unspecified)	–	–	40µM	–	?
CCCNC(=O)NNC(=O)c1ccc(F)cc1	?	–	–	11µM	–
N#Cc1c(NC(=O)c2ccc([N+](=O)[O-])o2)sc2c1CCC2	?	?	31.6µM	–	39.8µM
CCOC(=O)CC1=CCc2c1ccc(OC)c2OC	–	–	·	–	·
CCC(=O)N1CCc2cc(S(=O)(=O)NC(CC(C)C)C(=O)Nc3cc(C)ccc3OC)ccc21 (stereo unspecified)	–	–	–	–	·
CCc1ccc(N2CC(C(=O)OCc3nc4ccsc4c(=O)[nH]3)CC2=O)cc1 (stereo unspecified)	–	–	–[12.7 µM]	17.8µM	–
CC(C)OC(=O)c1ccc(NCc2cc(O)ccc2O)cc1	3.98µM	39.8µM	·	–	·
C=CCn1c(N)c(C(=O)NCCC2=CCCCC2)sc1=S	?	?	?	–	40µM
CC(C)(C)NC(=O)NC(=O)CN1CCCc2ccccc21	–	–	?	–	–
CCOC(=O)c1ccc(/[N+]([O-])=C/c2ccccc2)cc1	32µM	?	–[0.501 µM]	?	?
SMILES	JMJD2A Tudor	HP1b chromo inh	G9a inh	GLS inhibitor	BAZ2B inh
COc1cc(C(=O)Nc2nnc(CC(C)(C)C)s2)c([N+](=O)[O-])cc1OC	–	–	–	–	–
CC(C)(C)C1CCc2c(sc(NC(=O)Cn3nnc(-c4ccccc4F)n3)c2C#N)C1 (stereo unspecified)	–	–	–	–	–
CC1CN(S(=O)(=O)c2cccc(C(=O)Nc3ccc(S(=O)(=O)NC4=NCCCCC4)cc3)c2)CC(C)O1 (stereo unspecified)	–	–	18µM	–	–
Nc1ccccc1C(=O)NNc1c2ccccc2nc2ccccc12	31.6µM	17.8µM	17.8µM	–	28.2µM
CC(=O)Oc1ccc(N2C(=O)[C@@H]3[C@H](C2=O)[C@H]2c4ccccc4C=NN2[C@@H]3C(C)=O)cc1	–	–	?	–	–
O=[N+]([O-])c1ccc(C2Oc3ccccc3C3CC(c4ccccc4)=NN32)s1 (stereo unspecified)	·	·	10µM	·	?
COc1cc(C(=O)NNC(=S)NC(=O)c2ccc3c(c2)OCO3)cc(OC)c1OC	–	–	12.6µM	–	–
CCCOc1ccc(C(=O)Nc2ccc(-c3cc4ccccc4oc3=O)c(C)c2)cc1	–	–	–	–	–
Cc1ccc(/C([O-])=C(/C(=S)NCc2ccccc2)[n+]2cccc(CO)c2)cc1[N+](=O)[O-]	?	–	28.2µM	–	?
COc1ccc(N2CCN(C(=O)Cc3nn(C)c(=O)c4ccccc34)CC2)cc1	–	–	35µM	–	–
COc1ccccc1NC(=O)c1sc2nc(-c3ccco3)ccc2c1N	–	–	2.5µM	–	–
COc1cc(OC)cc(C(=O)N2CCN(Cc3ccccc3[N+](=O)[O-])CC2)c1	–[11.4 µM]	?	7.9µM	–	20µM
COc1cc(/C=C(\C#N)C(=O)Nc2nnc(C(F)(F)F)s2)ccc1OCc1ccc(C(F)(F)F)cc1C(F)(F)F	·	·	8.44µM	·	·
Cc1sc(-n2c(C)cc(/C=N/n3cnnc3)c2C)c(C#N)c1C	?	–	8.91µM	–	?
COc1cccc(Cn2c(=O)cnc3cnc(Oc4ccccc4)nc32)c1	·	·	–[0.501 µM]	·	·
COc1ccccc1-n1cc(-c2ccccc2)[nH]c1=S	?	–	10µM	–	?
COc1ccc(NC(=O)Nc2c(C)n(C)n(-c3ccccc3)c2=O)c(OC)c1	–	–	–	–	–
CC(=NNC(=S)Nc1cccc(C)c1)c1ccccn1	50µM	?	·	–	·
CCC(NS(=O)(=O)c1ccc2c(c1)Cc1cc(S(=O)(=O)NC(CC)C(=O)O)ccc1-2)C(=O)O (stereo unspecified)	–	–	·	–	?
Cc1ccc(C)c(-n2cc(-c3ccccc3)nc2SCC(=O)Nc2ccccc2)c1	?	–	?	–	?
Cc1cccc(N=C/C(C(=O)C(F)(F)F)=C(\O)c2ccco2)c1	–	–	–	–	–
c1ccc(N2CCN(C3CC4CCC3C4)CC2)cc1 (stereo unspecified)	–	–	79.4µM	–	–
COc1ccc2c(c1)c1c(c(=O)n(-c3ccccc3C)c(=O)n1CC(=O)NCc1ccc(C)cc1)n2C	–	–	–	–	–
CCOC(=O)c1nc(Nc2ccc(Nc3ccccc3)cc2)c2ccccc2n1	28.2µM	?	?	–	15.8µM
COc1ccc(-c2nc(C)c(CCNS(=O)(=O)c3cc(C)c(C)cc3C)s2)cc1	–	–	–	–	–
COc1cc(OC)c2ccc(=O)oc2c1C(CCN1CCCC(C)C1)c1ccc(N(C)C)cc1 (stereo unspecified)	35.5µM	–	?	–	?
C=CCOc1ccc(CNc2ccc3[nH]c(=O)[nH]c3c2)cc1OCC	?	–	?	?	–
COc1ccc(NS(=O)(=O)c2ccc3nc(COc4ccc(Cl)c(C)c4)[nH]c3c2)cc1	–	–	45µM	–	–
